Screens from PubChem.
697 NFkB inh = inhibitors of PMA/ionomycin-induced NF-kB reporter, 697 cells, primary screen, B-cell NF-kB inhibitor project, cell-based, luminescence, uHTS. inhibition, % at 4 µM. 697 B-cell NF-kB luciferase reporter, 16 h. 330,000 tested, 0.33% active. AID 435022, 2010; in the data active = inhibition above about 35%
Beta apoptosis = inhibitors of cytokine-induced beta cell apoptosis, primary screen, luminescence | INS-1E cytokine-induced death, ATP luminescence, 48 h; percent of positive-control rescue, neutral wells zero | protection from apoptosis, % (no concentration beside the values) | 300,000 tested, 0.8% active;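 active = Every replicate reaches about 75%, or at least half do and their mean reaches it too, limit read from the data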;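 note: higher means more ATP so stronger rescue from cytokine killing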
Gli-Sufu block = Gli-Sufu pathway antagonists, primary screen, luciferase luminescence, Sufu-KO-LIGHT cells, uHTS. AID 588413, 2011. Sufu-KO-LIGHT fibroblasts, Gli luciferase reporter luminescence. inhibition, % at 5 µM. 340,000 tested, 0.74% active;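 active = inhibition above about 55%, limit read from the data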
Mdm2-MdmX inh = inhibitors of human Mdm2-MdmX association, primary screen, cell-based, luminescence, split luciferase, SaOS-2, uHTS; SaOS-2 split-luciferase Mdm2/MdmX complementation; 330,000 tested, 3% active; AID 485346, 2010; inhibition, % at 8 µM; Protein Mdm4 (Homo sapiens) + E3 ubiquitin-protein ligase Mdm2 (Homo sapiens), …;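 active = inhibition of at least 50% at 8 µM in the primary screen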
CSC inhib = cancer stem cell viability inhibitors, primary screen, luminescence; inhibition, % at 7.5 µM; 300,000 tested, 1.1% active; cancer stem cell-like cells viability; in the data active = inhibition above about 75%; tested in HMLE shEcad cells
Jurkat NFkB inh = inhibitors of induced NF-kB luciferase reporter, primary screen, TCR NF-kB activation inhibitor project, cell-based, luminescence, uHTS. Jurkat, PMA/ionomycin-induced NF-kB luciferase reporter. inhibition, % at 4 µM. 330,000 tested, 0.53% active. AID 435003, 2010; in the data active = inhibition above about 50%
Mdm2-MdmX conf = Mdm2-MdmX complex disruptors, retested hits, confirmation, luminescence, single concentration; shares compounds with Mdm2-MdmX inh; Mdm2-MdmX binding, luminescent assay; inhibition, % at 8 µM; 10,000 tested, 55% active; AID 489028, 2010; in the data active = inhibition above about 40%
Full FLuc ctr = full-length luciferase signal inhibition, confirmation, counter-screen for Mdm2/MdmX interaction inhibitor project, cell-based, single concentration, SaOS-2 | inhibition, % at 8 µM | shares compounds with Mdm2-MdmX inh | SaOS-2 full-length luciferase counterscreen, luminescence | 6,200 tested, 77% active;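 active = mean inhibition at 8 µM reaching about 37%, which flags the compound as non-specific, limit read from the data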;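 note: p53-null SaOS-2 cells with luciferase driven by a doxycycline-inducible promoter; compound on cells about two nights before reading with doxycycline added after day one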
Large screens that a line does not name were inactive (follow-up assays come after a bar, where shown). Rows were chosen to be rich in hits. Some 4.5% of all compounds tested hit in one or more screens of this group.

COc1ccc(-c2nn(-c3ccccc3)cc2C(=O)NC2CCCCC2C)cc1 (stereo not drawn)	Mdm2-MdmX inh 74 | Mdm2-MdmX conf inactive
Cc1ccc2nc(-c3ccc(NC(=O)C(C)N4C(=O)c5ccccc5C4=O)cc3)sc2c1 (stereo not drawn)	none
CCOC(=O)c1c(C)sc2c1N(C(=O)CCl)c1cc(Cl)ccc1S2	Mdm2-MdmX inh 100, CSC inhib 130 | Mdm2-MdmX conf 77 | Full FLuc ctr 47
Cc1ccc(NC(CC(=O)c2ccccc2)c2ccc(F)cc2)cc1 (stereo not drawn)	none
COc1cc(C(=O)Oc2c(CN3CCOCC3)cc(Cl)c3cccnc23)cc(OC)c1OC	Beta apoptosis 93, Mdm2-MdmX inh 65 | Mdm2-MdmX conf 46 | Full FLuc ctr 39
CC1CCC(C(C)C)C(OCC(O)CNC(C)c2ccccc2)C1 (stereo not drawn)	Mdm2-MdmX inh 60 | Mdm2-MdmX conf 46 | Full FLuc ctr 70
C[C@@H]1CN([C@@H](C)CO)C(=O)Cc2cc(NS(=O)(=O)c3ccccc3)ccc2O[C@H]1CN(C)Cc1ccncc1	none
COCC(=O)N1CCC(Oc2ccc(C(=O)NC(C)c3csc(C)n3)cc2)CC1 (stereo not drawn)	none
Cn1c(N)c(C(=O)COC(=O)c2cc(S(=O)(=O)N3CCOCC3)ccc2F)c(=O)n(C)c1=O	Mdm2-MdmX inh 82 | Mdm2-MdmX conf inactive
O=C(CCC(=O)c1cccs1)NCc1cccc(Cl)c1	none
CCOC(=O)/C=c1\s/c(=C\c2ccc3cc(OC)ccc3c2)c(=O)n1CC(=O)NCC1CCCO1 (stereo not drawn)	Mdm2-MdmX inh 74 | Mdm2-MdmX conf inactive
C[C@H](CO)N1C[C@H](C)[C@H](CN(C)Cc2ccc(-c3ccccc3)cc2)Oc2ccc(NS(=O)(=O)c3ccccc3)cc2CC1=O	Mdm2-MdmX inh 85, CSC inhib 97 | Mdm2-MdmX conf inactive
O=C(c1ccco1)N1CCN(C(c2coc3ccc(Cl)cc3c2=O)c2nnnn2C2CCCC2)CC1 (stereo not drawn)	Mdm2-MdmX inh 50 | Mdm2-MdmX conf inactive
NC(=O)c1cnccc1C=Cc1ccccc1	none (no result: 697 NFkB inh, Beta apoptosis, Mdm2-MdmX inh, CSC inhib, Jurkat NFkB inh)
O=C(NCC1CCCO1)c1c(O)c2ccccc2[nH]c1=O (stereo not drawn)	none (no result: Beta apoptosis)
Cc1cccc(NC(=O)CC2C(=O)NCCN2C(=S)Nc2ccccc2)c1 (stereo not drawn)	none
CCC(=O)NC(c1ccc(C)cc1)c1cc(Cl)c2cccnc2c1O (stereo not drawn)	Beta apoptosis 88, Mdm2-MdmX inh 79 (no result: CSC inhib) | Mdm2-MdmX conf 55 | Full FLuc ctr inactive
O=C(O)c1cccc(NC(=S)N/N=C/c2cccc(O)c2)c1	none
Cc1cc(NC(=O)CCN2C(=O)/C(=C/c3ccccc3Cl)SC2=S)no1	none
CCn1nc(C)c(CN2CCC(n3nccc3NC(=O)Cc3ccccc3)CC2)c1C	none
c1ccc(Nc2nc(NCc3ccco3)c3ccccc3n2)cc1	Beta apoptosis 81, Gli-Sufu block 56, Mdm2-MdmX inh 78 | Mdm2-MdmX conf inactive
CCN1C(=O)[C@@H]2[C@@H](c3ccc(-c4ccc(C(C)=O)cc4)c(OC)c3)N3CCCC[C@@]3(C(=O)OC)[C@@H]2C1=O	none
COc1ccccc1CN(C)C(=O)c1sccc1-c1ccccc1	none
COc1ccc(OC)c(/C=C/C(=O)OCC(=O)NCc2cccs2)c1	none
Cc1ccc(-n2nnnc2-c2cccc(C)c2)cc1	none
CCN1C(=NCCc2ccc(Br)cc2)N[C@@H](c2ccccc2)[C@H](C(=O)OC)[C@H]1C	Mdm2-MdmX inh 52 | Mdm2-MdmX conf inactive
COC(=O)c1ccc(COC(=O)c2ccc(C)c(S(=O)(=O)N3CCCCC3)c2)cc1	none (no result: Beta apoptosis, CSC inhib)
Cc1ccc(N(Cc2cc(=O)[nH]c3ccccc23)C(=O)CCl)c(C)c1	Mdm2-MdmX inh 100 | Mdm2-MdmX conf 100 | Full FLuc ctr 54
CCN(CC)CCCNC(=O)c1cc2c(-c3ccc(Cl)cc3)nn(C)c2s1	Mdm2-MdmX inh 64, CSC inhib 98 | Mdm2-MdmX conf inactive
O=C(NC(c1ccccc1)c1cc(Cl)c2cccnc2c1O)c1cccnc1 (stereo not drawn)	Beta apoptosis 81, Mdm2-MdmX inh 83, CSC inhib 102 (no result: Gli-Sufu block) | Mdm2-MdmX conf 89 | Full FLuc ctr inactive
Cc1cnc(C(=O)NNC(=O)c2ccc(Br)cc2)cn1	Mdm2-MdmX inh 61 | Mdm2-MdmX conf inactive | Full FLuc ctr 69
O=C(Nc1cc([N+](=O)[O-])ccc1Cl)c1ccc2c(c1)OCO2	Mdm2-MdmX inh 74 | Mdm2-MdmX conf inactive
CSCCC(NC(=O)COc1ccccc1)C(=O)N1CCOCC1 (stereo not drawn)	none
CCn1nc([N+](=O)[O-])c(C(C#N)c2nc3ccccc3n2C)c(Cl)c1=O (stereo not drawn)	none
Cc1ccc(NC(=O)CSc2nsc(SCC(=O)Nc3ccc(C)cc3C)c2C#N)c(C)c1	Mdm2-MdmX inh 83 | Mdm2-MdmX conf inactive
Cc1cccc(N2CCN(C(=O)C3CCC(=O)N(Cc4ccccc4F)C3)CC2)c1C (stereo not drawn)	none
CCN(C(=O)c1cccc(S(=O)(=O)N2CCCCC2)c1)C1CCS(=O)(=O)C1 (stereo not drawn)	none (no result: Beta apoptosis, CSC inhib)
CCOC(=O)c1sc2nc(C)nc(NCc3ccccc3)c2c1C	Mdm2-MdmX inh 52.0 | Mdm2-MdmX conf inactive | Full FLuc ctr 112.9
Cc1ccc(/C=N/Nc2nncc(-c3ccccc3)n2)o1	none (no result: CSC inhib)
CCC(CC)CN1CCN=C1Nc1ccccc1	none
COCc1cc(C)nc(OCC(=O)N/N=C/c2ccco2)c1C#N	none (no result: Beta apoptosis, CSC inhib)
C/C(=N/Nc1cc(-c2ccccc2)nc(-c2ccccc2)n1)c1ccc(O)cc1	Mdm2-MdmX inh 56, CSC inhib 106 | Mdm2-MdmX conf inactive
CN1CCN(S(=O)(=O)c2ccc(Sc3nnnn3-c3ccccc3)c([N+](=O)[O-])c2)CC1	Mdm2-MdmX inh 88.0 (no result: Beta apoptosis) | Mdm2-MdmX conf 77.3 | Full FLuc ctr 56.1
CCN(CC)CCNC(=O)c1cc(Nc2ccc(OC)c(OC)c2)nc2ccccc12	none
CC1(C)Cc2c(C#N)c(NCC3CCCO3)nc(-c3ccco3)c2CO1 (stereo not drawn)	none (no result: CSC inhib)
N#Cc1ccccc1COc1cccc2c1CCCC2O (stereo not drawn)	none
O=C(c1ccc(Cl)s1)N1CCc2ccccc21	none
COc1ccc(-c2cnc(N)nc2-c2ccc(OC)cc2O)cc1	Mdm2-MdmX inh 58 | Mdm2-MdmX conf inactive
